From PubChem BioAssay AID504558 (Broad Institute, 2011) come the findings set out here.

Out of some 350,000 compounds screened, about 2,400 (0.69%) were called active. This is one part of a sample in which actives are shown more often than they occur. Cut-off read from the data, not from the text of the source: active = inhibition above about 41%; inconclusive = no clear call, values can overlap the other calls; inactive = below that.

A short description of the test: blockers of LMP1-induced NF-kB reporter signal – cell-based, luminescence, single point, primary screen (AID 504558).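 Note: 0% = neutral control wells and 100% = reference inhibitor control.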 Conditions: LMP1-induced NF-kappaB luciferase reporter cells, at 12.5 µM, hits give high values. A general note: A reporter such as luciferase makes a cellular process visible.
A word on the inhibition: it is the drop in the measured response relative to a control, in per cent. Consider `N#CCCN(C(=S)Nc1ccc(Cl)c(Cl)c1)C1CCCCC1`, for which the inhibition is -1.92% (inactive). As for `CCOc1cc(/C=N/NC(=O)c2ccncc2)cc(Br)c1O`, the figure is -1.49% (inactive); as for `O=C(NC(Nc1nc2ccc([N+](=O)[O-])cc2s1)(C(F)(F)F)C(F)(F)F)c1ccccc1`, 56.9% (active); as for `C[C@H]1CN([C@@H](C)CO)C(=O)CCCn2nncc2CO[C@@H]1CN(C)S(=O)(=O)c1cccc(C#N)c1`, 2.8% (inactive).

For the compound `CCOC(=O)c1c(C)[nH]c2c1-c1ccccc1C(=O)C2=O`, the inhibition was 92.7% (active). With `O=C(Nc1ccc(Cl)cn1)c1ccccc1-c1ccccc1` the figure was 3.03% (inactive); with `COCOCCn1cc(CN2CCS(=O)(=O)N(Cc3ccc(-c4cccc(N(C)C)c4)cc3)C(CC(C)C)C2=O)nn1` (stereo not drawn), 5.25% (inactive); with `CNC(=O)c1ccc(CN(C)C(=O)c2cc(C3CC3)nc3c2cnn3C(C)C)cc1`, -3.68% (inactive). With `COC(=O)c1sc(NC(=S)NC(=O)c2ccc(C)cc2)nc1C` the figure was -2.09% (inactive); with `Cc1ccc(C(=O)NC(C)C(c2cccs2)N2CCOCC2)cc1C` (stereo not drawn), 3.97% (inactive); with `O=C(CSc1ccc(-c2ccco2)nn1)NCc1ccc2c(c1)OCO2`, -3.64% (inactive).

`COc1ccc(C(=O)OCC(=O)Nc2cc(C)on2)cc1F`: the inhibition was -6.31% (inactive). As for `COc1ccccc1NC(=O)C(CC(=O)O)Cc1cc(C)cc(C)c1` (stereo not drawn), the figure is -13.3% (inactive). Regarding `COc1ccc(-c2cc(C(=O)N3CCN(Cc4ccc5c(c4)OCO5)CC3)on2)cc1OC`, the inhibition is 60.2% (active). For the compound `COC(=O)Cc1[nH]n(-c2nc3ccccc3s2)c(=O)c1C(C)=Nc1ccc(OC)cc1`, the inhibition was 59.5% (active). For `CCCCN(C(C)=O)c1ccc2c(c1)C1CC2CCN1Cc1ccccc1` (stereo not drawn), the inhibition was 2.88% (inactive). For `C=CCOc1ccccc1CNn1c(C)n[nH]c1=S`, the inhibition was -1.28% (inactive). As for `Cc1ccsc1C(=O)OCC(=O)c1cc(C)n(CC2CCCO2)c1C` (stereo not drawn), the figure is 63.2% (active); as for `COc1ccc(OC)c(/C=C/C(=O)OCC(=O)Nc2ccc3c(c2)OCCO3)c1`, 0.837% (inactive). With `CC1CCCC(NC(=O)COC(=O)c2ccccc2C(=O)N(C)C2CCCCC2)C1C` (stereo not drawn) the figure was -11.2% (inactive); with `COC(=O)c1[nH]c2ccccc2c1NC(=O)CN1CCCc2ccccc21`, -17.6% (inactive). As for `CCOC(=O)C1CCN(C(=O)CC2C(=O)N(Cc3ccccc3)C(C)c3nc4ccccc4n32)CC1` (stereo not drawn), the figure is 14.1% (inactive); as for `Nc1cc(=O)c2[nH]cnc2[nH]1`, 5.05% (inactive). For the compound `O=C(O)C(=Cc1ccc([N+](=O)[O-])cc1)CCc1ccccc1`, the inhibition is 2.53% (inactive). `O=C(C1CC1)N1N=C(c2ccc(Br)cc2)CC1(O)C(F)(F)F` (stereo not drawn): the inhibition was 48.3% (active). Consider `S=C(Nc1cccnc1)Nc1ccccn1`, for which the inhibition is -5.41% (inactive). As for `CCN1CCCC1CNC(=O)c1ccc2c(c1)NC(=O)/C(=C\c1ccccc1F)S2` (stereo not drawn), the figure is -8.19% (inactive); as for `O=C(CSCc1ccc(Br)cc1)Nc1ccc(S(=O)(=O)N2CCCCCC2)cc1`, -7.38% (inactive). As for `COc1ccc(CS(=O)/C(Cl)=C(/Cl)C(=O)Nc2ccc(OC)nc2)cc1` (stereo not drawn), the figure is 85% (active); as for `CCOC(=O)CN/C=C(\C#N)c1ccc(F)cc1`, 1.95% (inactive); as for `CC1CCCN(C(=O)CN2C(=O)c3ccccc3S2(=O)=O)C1` (stereo not drawn), -11.4% (inactive). With `Cc1ccc(-c2nc3ccc(Cl)cn3c2Cc2ccccc2)cc1` the figure was -21.9% (inactive); with `Cn1nc(N)c2ncc(C(Cl)(Cl)Cl)nc21`, 1.82% (inactive); with `C=CCNc1cnn(-c2ccc(C)cc2)c(=O)c1Cl`, -12.1% (inactive). Turning to `CC(=O)Nc1ccccc1NC(=O)c1cc(C)cc(C)c1`, the inhibition is -2.05% (inactive). As for `COc1ccc(-c2ccc(CN3C(CC(C)C)C(=O)N(Cc4cn(CC5CCCCC5)nn4)CCS3(=O)=O)cc2)cc1` (stereo not drawn), the figure is 17.4% (inactive); as for `COc1ccc(C(=O)NC2CCCc3c2cnn3-c2cccc(C)c2C)c(OC)n1` (stereo not drawn), 47.8% (active); as for `C[C@H]1CN([C@@H](C)CO)C(=O)c2cc(-c3cccc(F)c3)cnc2O[C@@H]1CN(C)S(C)(=O)=O`, 5.8% (inactive). With `COc1ccc(-c2cc3ncccc3cn2)cc1` the figure was -15.8% (inactive); with `O=C(c1cc(-c2cccc(O)c2)on1)N1CCc2ccccc2C1`, -0.0205% (inactive); with `CN1OC[C@@H]2CN(C(=O)c3ccc(-c4ccccc4)cc3)[C@H](c3ccc(-c4cccc(F)c4)cc3)C[C@@H]21`, -3.6% (inactive). With `Cc1ccc(-c2cc(C(=O)N/N=C/C=C/c3ccco3)c3ccccc3n2)cc1C` the figure was 60.7% (active).

`COc1cccc(CNc2nc(C(F)(F)F)nc3ccccc23)c1`: the inhibition was -0.361% (inactive). As for `CC1CCN(c2ccc3c(c2)S(=O)(=O)c2cc(C(=O)O)ccc2C3=O)CC1`, the figure is -11.1% (inactive); as for `CCNC(=S)NNC(=O)c1ccc2ncccc2c1`, 7.73% (inactive); as for `CC(=O)N1CCCc2cc(S(=O)(=O)N3CCCC(C(=O)N4CCN(c5cccc(Cl)c5)CC4)C3)ccc21` (stereo not drawn), 42.1% (active). As for `CCc1nc2c(=O)[nH]cnc2o1`, the figure is 1.63% (inactive); as for `Cc1ccccc1OS(=O)(=O)c1cccc([N+](=O)[O-])c1`, 0.335% (inactive). As for `O[C@H]1C[C@H](c2ccc(Cl)cc2)N(Cc2cccs2)C[C@@H]1n1cc(C2CC2)nn1`, the figure is 1.65% (inactive); as for `Cc1ccc(C(=O)OCC(=O)NC2CCCCCCC2)cc1C`, 7.43% (inactive). Turning to `Cc1nnc(N/N=C/c2ccccn2)[nH]c1=O`, the inhibition was 60.6% (active). With `CC(=O)N1c2ccc(S(=O)(=O)N3CCC(C(=O)N4CCN(c5ccccc5)CC4)CC3)cc2CC1C` (stereo not drawn) the figure was 4.09% (inactive). As for `COc1ccc(NC(=O)CN(C)C(=O)c2cc(C)oc2C)cc1`, the figure is -4.83% (inactive); as for `CN(C)C(CNC(=O)c1cc(Br)c(Br)s1)c1ccco1` (stereo not drawn), -1.49% (inactive); as for `COc1ccc(NC(=O)CN2C(=O)NC(C)(c3ccccc3)C2=O)cn1` (stereo not drawn), 4.57% (inactive). `C/C(=N/Nc1nc(-c2ccccc2)c(CC(=O)O)s1)c1ccccc1`: the inhibition was -38.4% (inactive).

On to `COc1cc(C2CC(=O)N3CN(Cc4ccccc4)CSC3=C2C#N)ccc1OCc1ccccc1` (stereo not drawn), for which the inhibition was 65% (active). As for `CC(C)(C)Nc1nc(-c2ccccn2)nc2ccccc12`, the figure is 45.7% (active); as for `CCC(=O)c1ccc(OCC(O)CN2CCN(c3cccc(C(F)(F)F)c3)CC2)cc1` (stereo not drawn), 1.92% (inactive). With `Cc1cc(C)n(-c2c(F)c(F)c(COC(=O)c3ccccc3)c(F)c2F)n1` the figure was -9.15% (inactive); with `O=C(CSc1c2c(nc3ccc(Cl)cc13)CCCC2)NCc1ccco1`, 19.1% (inactive). As to `c1c2c(cc3sc(N4CCCCC4)nc13)OCCO2`, the inhibition is 58% (active). For `COc1ccc(-c2nc(-c3ccccc3)no2)c(OC)c1`, the inhibition was 67.3% (active). With `CCOc1ccc(N/C=C/C(=O)c2cc(OC)c(OC)c(OC)c2)cc1` the figure was -9.23% (inactive); with `Nc1ccccc1-c1nc2ccncc2[nH]1`, 2.17% (inactive); with `C[C@@H]1CN([C@H](C)CO)S(=O)(=O)c2ccc(C#C[C@@H](C)O)cc2O[C@@H]1CN(C)Cc1ccc(-c2ccccc2)cc1`, -5.47% (inactive). With `O=C(O)c1ccc(N/N=C/c2ccc3ncccc3c2)cc1` the figure was 44.3% (active); with `C[C@H]1CN([C@@H](C)CO)S(=O)(=O)c2ccc(-c3cccc(F)c3)cc2O[C@@H]1CN(C)C`, -3.16% (inactive); with `CC(=O)c1ccc(S(=O)(=O)N2CCN(C(=O)/C=C/c3ccc4ccccc4n3)CC2)cc1`, -1.62% (inactive). `O=C(NCc1ccccc1CN1CCCC1)C1CCN(S(=O)(=O)c2ccc(Cl)cc2)CC1`: the inhibition is -3.5% (inactive). As for `CSc1nnc(NC(=O)c2nc(S(=O)(=O)Cc3ccc(C)cc3)ncc2Cl)s1`, the figure is 24.2% (inactive); as for `Cc1cccc(C)c1NC(=S)N1CCCCCC1`, 23.1% (inactive). Turning to `Cc1ccccc1NC(=O)Cc1nc(COC(=O)CNC(=O)c2ccc(Cl)cc2Cl)cs1`, the inhibition is -5.79% (inactive). With `Cc1cc(-n2nc(C)cc2C)n2ncc(-c3ccccc3)c2n1` the figure was -21% (inactive). With `CSc1ncnc2c1ncn2CCCNCC1CCCCC1` the figure was 3.66% (inactive). With `NC(=O)C1(Nc2ccc(-c3ccccc3)cc2)CCCC1` the figure was 0.238% (inactive); with `O=C(CSc1ncnc2sccc12)NC1CCS(=O)(=O)C1` (stereo not drawn), 5.19% (inactive). `O=C(Nc1cccc2ccccc12)NC1CC1`: the inhibition was -3.72% (inactive).

On to `O=C(CSc1ncnc2sccc12)N1CCN(C(=O)c2cccs2)CC1`, for which the inhibition was 69.5% (active).

With `Cc1ccc2cccc([N+](=O)[O-])c2n1`, the inhibition was 7.19% (inactive). For `CCCCCCCCCCOC(=O)C[N+](C)(C)CC1CCCCC1O` (stereo not drawn), the inhibition was 51% (active). As for `NC1=CC(=O)C(=O)c2cccnc21`, the figure is 12.1% (inactive); as for `COc1ccc(C(=O)NC2=NCCS2)c(OC)c1`, 14.4% (inactive); as for `O=C(Cn1ccc([N+](=O)[O-])n1)NCc1cccs1`, -5.11% (inactive). In the case of `CN1OC[C@@H]2CN(S(=O)(=O)c3cccc(C(F)(F)F)c3)[C@H](c3ccc(-c4cc5ccccc5o4)cc3)C[C@@H]21`, the inhibition was 23.8% (inactive).

With `COc1cc(C)c(CN2CCN(C(=O)CCC(=O)c3ccc(C)s3)CC2)cc1OC`, the inhibition was -18.3% (inactive).

Consider `O=C(c1cccs1)N1CCN(Cc2ccc3c(c2)OCO3)CC1`, for which the inhibition is 2.81% (inactive). With `COc1ccc(-c2nnc(NC(=O)CS(=O)(=O)c3ccc(Cl)cc3)o2)c(OC)c1` the figure was -10.8% (inactive).
